Measured values: PubChem BioAssay AID1159580 (chemical genetic matrix, 2015)
The whole screen tested about 5,500 compounds, of which about 2,000 (36%) were called active. About 18% were inconclusive and are not listed. Cut-off read from the data, not from the text of the source: active = normalized growth mostly below about 0.91 (no sharp cut-off); inconclusive = no clear call, values can overlap the other calls; inactive = mostly above about 0.92. Some of the results follow.

Experiment: chemical genetic growth profiling, strain panel (AID 1159580);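 note: tested at 20 µM; growth read once vehicle control cultures reached saturation at 30 °C; 1 = growth at the plate median or of vehicle wells; lower values mean less growth of the strain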
Conditions: growth OD

Measured: normalized growth

O=C(O)c1cc(=O)c2cc(Cl)ccc2[nH]1
inactive: S. cerevisiae deletion strains, locus YAL013W, strain DEP1, active compounds read low 0.985 | S. cerevisiae deletion strains, locus YBR021W, strain FUR4, active compounds read low 1.03 | S. cerevisiae deletion strains, locus YBR229C, strain ROT2, active compounds read low 1.01 | S. cerevisiae deletion strains, locus YCL029C, strain bik1, active compounds read low 1.01 | S. cerevisiae deletion strains, locus YDL035C, strain GPR1, active compounds read low 1 | S. cerevisiae deletion strains, locus YDL074C, strain BRE1, active compounds read low 0.972 | S. cerevisiae deletion strains, locus YDL101C, strain DUN1, active compounds read low 1 | S. cerevisiae deletion strains, locus YDL134C, strain PPH21, active compounds read low 1 | S. cerevisiae deletion strains, locus YDL185W, strain tfp1, active compounds read low 1 | S. cerevisiae deletion strains, locus YDL192W, strain arf1, active compounds read low 1.01 | S. cerevisiae deletion strains, locus YDR101C, strain arx1, active compounds read low 1.01 | S. cerevisiae deletion strains, locus YDR150W, strain NUM1, active compounds read low 1.01 | S. cerevisiae deletion strains, locus YDR162C, strain NBP2, active compounds read low 0.988 | S. cerevisiae deletion strains, locus YDR318W, strain mcm21, active compounds read low 1.03 | S. cerevisiae deletion strains, locus YDR388W, active compounds read low 1.01 | S. cerevisiae deletion strains, locus YDR502C, strain sam2, active compounds read low 1 | S. cerevisiae deletion strains, locus YEL061C, strain CIN8, active compounds read low 1 | S. cerevisiae deletion strains, locus YER110C, active compounds read low 1 | S. cerevisiae deletion strains, locus YER155C, strain BEM2, active compounds read low 0.995 | S. cerevisiae deletion strains, locus YER167W, strain BCK2, active compounds read low 1.02 | S. cerevisiae deletion strains, locus YGL078C, strain dbp3, active compounds read low 1 | S. cerevisiae deletion strains, locus YGL086W, strain mad1, active compounds read low 1.01 | S. cerevisiae deletion strains, locus YGL248W, strain PDE1, active compounds read low 1.02 | S. cerevisiae deletion strains, locus YGR078C, strain PAC10, active compounds read low 0.995 | S. cerevisiae deletion strains, locus YGR135W, strain pre9, active compounds read low 0.994 | S. cerevisiae deletion strains, locus YGR229C, strain SMI1, active compounds read low 0.972 | S. cerevisiae deletion strains, locus YGR252W, strain gcn5, active compounds read low 1.04 | S. cerevisiae deletion strains, locus YHR030C, strain SLT2, active compounds read low 1 | S. cerevisiae deletion strains, locus YHR079C, strain IRE1 (second series), active compounds read low 1.02 | S. cerevisiae deletion strains, locus YHR094C, strain hxt1, active compounds read low 1.01 | S. cerevisiae deletion strains, locus YHR129C, strain ARP1, active compounds read low 1.02 | S. cerevisiae deletion strains, locus YHR200W, strain rpn10, active compounds read low 1.01 | S. cerevisiae deletion strains, locus YIL066C, strain RNR3, active compounds read low 0.997 | S. cerevisiae deletion strains, locus YIL073C, strain SPO22, active compounds read low 1.08 | S. cerevisiae deletion strains, locus YIL125W, strain kgd1, active compounds read low 1.01 | S. cerevisiae deletion strains, locus YIR030C, strain dcg1, active compounds read low 1.01 | S. cerevisiae deletion strains, locus YJL095W, strain BCK1, active compounds read low 0.994 | S. cerevisiae deletion strains, locus YJL134W, strain LCB3, active compounds read low 1.01 | S. cerevisiae deletion strains, locus YJL168C, strain set2, active compounds read low 1 | S. cerevisiae deletion strains, locus YJL187C, strain SWE1 (second series), active compounds read low 1.01 | S. cerevisiae deletion strains, locus YJR043C, strain POL32, active compounds read low 1.01 | S. cerevisiae deletion strains, locus YJR075W, strain HOC1, active compounds read low 0.983 | S. cerevisiae deletion strains, locus YKL009W, strain mrt4, active compounds read low 1.03 | S. cerevisiae deletion strains, locus YKL068W, active compounds read low 0.996 | S. cerevisiae deletion strains, locus YKL085W, strain MDH1 (second series), active compounds read low 1.02 | S. cerevisiae deletion strains, locus YKL085W, strain MDH1, active compounds read low 1.02 | S. cerevisiae deletion strains, locus YKL190W, strain CNB1, active compounds read low 1 | S. cerevisiae deletion strains, locus YKR001C, strain vps1, active compounds read low 1.01 | S. cerevisiae deletion strains, locus YLR039C, strain RIC1, active compounds read low 1.02 | S. cerevisiae deletion strains, locus YLR058C, strain SHM2, active compounds read low 1.01 | S. cerevisiae deletion strains, locus YLR102C, strain apc9, active compounds read low 1.01 | S. cerevisiae deletion strains, locus YLR262C, strain YPT6, active compounds read low 1.01 | S. cerevisiae deletion strains, locus YLR268W, strain sec22, active compounds read low 1.01 | S. cerevisiae deletion strains, locus YLR330W, strain CHS5, active compounds read low 1 | S. cerevisiae deletion strains, locus YLR342W, strain FKS1 (second series), active compounds read low 1.08 | S. cerevisiae deletion strains, locus YLR371W, strain rom2, active compounds read low 1.02 | S. cerevisiae deletion strains, locus YLR418C, strain cdc73, active compounds read low 0.984 | S. cerevisiae deletion strains, locus YML016C, strain PPZ1, active compounds read low 1 | S. cerevisiae deletion strains, locus YML032C, strain rad52, active compounds read low 1.02 | S. cerevisiae deletion strains, locus YML124C, strain tub3, active compounds read low 1 | S. cerevisiae deletion strains, locus YMR078C, strain ctf18, active compounds read low 1.02 | S. cerevisiae deletion strains, locus YMR223W, strain ubp8, active compounds read low 1.03 | S. cerevisiae deletion strains, locus YMR263W, strain SAP30, active compounds read low 1 | S. cerevisiae deletion strains, locus YMR307W, strain GAS1, active compounds read low 1.03 | S. cerevisiae deletion strains, locus YNL067W, strain RPL9B, active compounds read low 0.994 | S. cerevisiae deletion strains, locus YNL128W, strain TEP1, active compounds read low 0.951 | S. cerevisiae deletion strains, locus YNL153C, strain GIM3, active compounds read low 0.999 | S. cerevisiae deletion strains, locus YNL233W, strain BNI4, active compounds read low 1.01 | S. cerevisiae deletion strains, locus YNL250W, strain rad50, active compounds read low 1.01 | S. cerevisiae deletion strains, locus YNL271C, strain bni1, active compounds read low 1 | S. cerevisiae deletion strains, locus YNL298W, strain CLA4, active compounds read low 1.01 | S. cerevisiae deletion strains, locus YNL307C, strain MCK1, active compounds read low 1.03 | S. cerevisiae deletion strains, locus YNL322C, strain KRE1, active compounds read low 0.998 | S. cerevisiae deletion strains, locus YNR052C, strain pop2, active compounds read low 1.01 | S. cerevisiae deletion strains, locus YOL006C, strain TOP1, active compounds read low 1.03 | S. cerevisiae deletion strains, locus YOL012C, strain htz1 1.31 | S. cerevisiae deletion strains, locus YOL147C, strain pex11, active compounds read low 1.01 | S. cerevisiae deletion strains, locus YOR061W, strain CKA2, active compounds read low 1 | S. cerevisiae deletion strains, locus YOR069W, strain VPS5, active compounds read low 1.01 | S. cerevisiae deletion strains, locus YOR136W, strain idh2, active compounds read low 1.01 | S. cerevisiae deletion strains, locus YOR144C, strain elg1, active compounds read low 1 | S. cerevisiae deletion strains, locus YOR184W, strain ser1, active compounds read low 1.06 | S. cerevisiae deletion strains, locus YOR316C, strain cot1, active compounds read low 1.01 | S. cerevisiae deletion strains, locus YPL055C, strain LGE1, active compounds read low 0.967 | S. cerevisiae deletion strains, locus YPL241C, strain CIN2, active compounds read low 1 | S. cerevisiae deletion strains, locus YPR119W, strain clb2, active compounds read low 1 | S. cerevisiae deletion strains, locus YPR141C, strain kar3, active compounds read low 1.01 | S. cerevisiae deletion strains, locus YPR163C, strain tif3, active compounds read low 1.01 | S. cerevisiae deletion strains, locus YPR167C, strain met16, active compounds read low 1 | S. cerevisiae deletion strains, strain wtn01, active compounds read low 1.01 | S. cerevisiae strains, strain wild type, active compounds read low 0.988
